Rows were chosen to be rich in hits. Some 12% of all compounds tested hit in one or more screens of this group.
HP1b binding inh: inhibitors of HP1-beta chromodomain binding to methylated histone tails. AlphaScreen HP1-beta / biotin-H3K9me3 peptide binding. Potency, µM (series often up to 114 µM), actives largely listed as inhibitors. 0.56% of 390,000 active. AID 540317; also: nearly all actives have a fitted effect of over 70% in size
Target sequence (P83916 whole entry, looked up): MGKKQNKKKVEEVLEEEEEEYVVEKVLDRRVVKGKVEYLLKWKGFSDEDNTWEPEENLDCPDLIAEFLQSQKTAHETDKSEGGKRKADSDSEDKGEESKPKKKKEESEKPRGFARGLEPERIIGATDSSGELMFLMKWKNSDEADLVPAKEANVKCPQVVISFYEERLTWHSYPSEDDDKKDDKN
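HP1-beta protein (50 nM final) preincubated 30 min at room temperature with biotinylated H3(1-18)K9me3 peptide (50 nM) in PBS pH 7.4, 0.01% Tween-20, then compound added for 30 min. AlphaScreen streptavidin donor/nickel chelate acceptor beads (10 ug/mL final), 30 min dark, luminescence read.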
JMJD2A Tudor: blocks the human JMJD2A Tudor domain. O75164. AlphaScreen JMJD2A-Tudor / H3K4me3 peptide binding. Potency, µM (doses to about 114 µM), hits mostly inhibitors. 4.4% of 390,000 active. AID 504339; also: nearly all actives have a fitted effect of over 50% in size
G9a inh: G9a (human) methyltransferase inhibition; Potency, µM (doses to about 102 µM), actives largely listed as inhibitors; G9a H3K9 monomethylation, AlphaScreen, 2 h; Q96KQ7; 8.8% of 350,000 active; AID 504332; also: nearly all actives have a fitted effect of over 75% in size
Target sequence (Q96KQ7 913-1193 limits assumed): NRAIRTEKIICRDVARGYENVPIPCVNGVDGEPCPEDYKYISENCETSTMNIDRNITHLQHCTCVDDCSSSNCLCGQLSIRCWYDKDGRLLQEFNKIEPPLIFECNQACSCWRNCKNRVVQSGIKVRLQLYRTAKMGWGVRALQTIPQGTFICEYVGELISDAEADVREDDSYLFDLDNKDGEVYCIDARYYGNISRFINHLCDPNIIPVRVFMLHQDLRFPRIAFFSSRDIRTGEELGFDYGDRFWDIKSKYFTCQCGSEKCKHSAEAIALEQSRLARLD
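Readings reflect AlphaScreen signal from monomethyl-H3K9 antibody detection. HMT at 20 nM; substrate b-H3K9 500 nM; cofactor SAM 20 uM; 2 h RT reaction; compounds tested as titrations in qHTS with 15 min preincubation.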
Sfp inh: blocks B. subtilis Sfp PPTase activity | Biochemical Sfp PPTase activity, qHTS | Potency, µM, usual class: inhibitors | 3.5% of 310,000 active | AID 1490;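 also: the enzyme is Sfp with the accession as filed and its product quenches rhodamine fluorescence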
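With Hepes-Na pH 7.6 buffer containing 10 mM MgCl2, Sfp (15 nM) modified BHQ-2-YbbR (12.5 uM) using rhodamine-CoA (5 uM). Two reads 30 minutes apart at 525/598 nm yielded each well's rate.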
BAZ2B inh: BAZ2B (human) inhibition. Q9UIF8. AlphaScreen BAZ2B-H3K14Ac peptide displacement. Potency, µM (top dose mostly 114 µM), actives largely listed as inhibitors. 4.4% of 360,000 active. AID 504333; also: nearly all actives have a fitted effect of over 60% in size
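AlphaScreen luminescence quantifies BAZ2B engagement of H3K14Ac peptide; the protein and biotinylated peptide are both at 50 nM final, buffer PBS pH 7.4 with 0.01% Tween-20, all steps at room temperature.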
Of the large screens only hits and unclear results are named; the others gave an inactive call; ! = not confirmed by another sample. Calls follow the shape of the dose curve; as a rule, active = well fitted curve in the direction sought with a large enough effect; inconclusive = small, poorly fitted or top-dose-only effect, or another doubt; inactive = no such curve, though single readings can be large; an effect the other way counts as inactive or inconclusive.

COC(=O)c1ccc(C(=O)Nc2ccc(F)cc2)cc1	none (no result: Sfp inh)
COc1ccc(NC(=O)c2ccc([N+](=O)[O-])cc2[N+](=O)[O-])c(OC)c1	none
CN(C)CCCn1c(=O)n(Cc2ccco2)c(=O)c2c3c(sc21)CCCCC3	G9a inh inconclusive, Sfp inh 20µM
CCOC(=O)N1CCN(C(=O)COc2ccc(Br)cc2Cl)CC1	G9a inh inconclusive
O=C1NC(=S)N/C1=C/c1ccc(-c2c(Br)cc([N+](=O)[O-])cc2Br)o1	G9a inh 11.2µM, BAZ2B inh inconclusive (no result: HP1b binding inh, JMJD2A Tudor)
Cc1ccc(-c2[nH]ncc2CNCCc2cnn(-c3ccccc3)c2)cc1C	Sfp inh 79µM
COc1ccc(C(=O)C2C3C4COC(O4)C(=O)C3C3C=Cc4ccccc4N32)c(OC)c1 (centres undefined)	Sfp inh 79µM (no result: HP1b binding inh, JMJD2A Tudor, G9a inh, BAZ2B inh)
CCOc1c(Cl)cc(CNCc2ccccn2)cc1OC	G9a inh 39.8µM, BAZ2B inh 56.2µM
COc1ccc(OC)c(C(c2c(O)nc(SC)[nH]c2=O)c2c(O)nc(SC)[nH]c2=O)c1	G9a inh 50.1µM, Sfp inh inconclusive
CC1(C)CC2(CC(C)(C(=O)CSc3nc4ccccc4s3)OC2=O)C(=O)O1 (centres undefined)	none
Cc1ccccc1N(C)S(=O)(=O)c1nnc(NC(=O)c2ccccc2F)s1	JMJD2A Tudor 45µM!, G9a inh 4µM!, BAZ2B inh 14µM!
O=C(NCCS(=O)(=O)N1CCN(c2ccccc2)CC1)C(c1ccccc1)c1ccccc1	none (no result: Sfp inh)
Cc1ccc2c(c1)c1c(n2CC(O)CN2CCCCCC2)CCCC1 (centres undefined)	HP1b binding inh inconclusive, JMJD2A Tudor inconclusive, G9a inh inconclusive, BAZ2B inh 35µM
CC(C)(C)NC(=O)NC(=O)CN1CCN(S(=O)(=O)c2ccc3c(c2)CCCC3)CC1	G9a inh 44.7µM (no result: Sfp inh)
CCOc1ccc(C(=O)NCCN2CCOCC2)cc1	none
Cc1c(C=O)c2ccccc2n1CCOc1ccccc1F	none
CCS(=O)(=O)n1nc(-c2ccccc2)nc1NCc1ccco1	G9a inh 25.1µM
CN(C)c1ccc(N=Nc2ccc(C(=O)O)cc2)cc1	JMJD2A Tudor 25.1µM, G9a inh 10µM, Sfp inh 79.4µM, BAZ2B inh 35.5µM
CCN(c1ccccc1)S(=O)(=O)c1ccc(C(=O)Nc2nnc(CSC)o2)cc1	G9a inh inconclusive, BAZ2B inh inconclusive
Cc1ccc(-c2ccc(CCC(=O)O)o2)cc1	JMJD2A Tudor inconclusive, G9a inh inconclusive, Sfp inh 45µM
Cn1c(SCC(=O)Nc2ccccc2F)nnc1-c1cccnc1	none
Cc1ccc(C(=O)N(C)CC(=O)Nc2ccc(F)c(F)c2F)o1	none
COc1ccc(OC)c(C2C(C(=O)c3ccc(C)o3)=C(O)C(=O)N2c2cc(C)on2)c1 (centres undefined)	JMJD2A Tudor inconclusive, G9a inh 50µM, Sfp inh inconclusive
Cc1ccsc1/C=N/NC(=O)Cn1cnc2ccccc21	none
COc1ccc(C(=O)Nc2ncc3c(n2)CC(c2ccco2)CC3=O)cc1 (centres undefined)	G9a inh inconclusive, Sfp inh 50µM
CC(C)Cn1c(=O)[nH]c2ccccc21	none
CC1=CC(c2ccc(Cl)cc2)n2nc(NC(=O)CCCC(=O)O)nc2N1 (centres undefined)	JMJD2A Tudor 25µM, G9a inh 50µM, BAZ2B inh inconclusive
NNC(=O)c1nc[nH]c1C(=O)Nc1ccccc1	JMJD2A Tudor inconclusive, G9a inh inconclusive, BAZ2B inh 1.26µM
Oc1ccc2ccccc2c1C=NCc1cn2ccsc2n1	JMJD2A Tudor inconclusive, G9a inh 8.91µM
Cc1cc(SCC2=NNC(=O)C2)c(Cl)cc1Cl	none
CCCCN(CC)CCNC(=S)Nc1ccc2nc(N3CCN(C)CC3)cc(C)c2c1	G9a inh inconclusive

Compound activity from PubChem.
